Unmarked numbers belong to inactive results. Results filed as inconclusive are left out. A call without a number means that no potency is given here. Activity calls are given as the source filed them. Unless noted, calls come from the whole dose curve; as a rule, active = well fitted curve in the direction sought with a large enough effect in the repeat runs; inconclusive = weak or mixed curves; inactive = no such curve, though single readings can be large; an effect the other way counts as inactive or inconclusive.
What was measured:
[1] = qHTS assay to identify small molecule antagonists of the estrogen related receptor (ERR) signaling pathway from Tox21 library - cell viability counter screen (AID 1224834); note: nearly all actives have a fitted effect of over 30% in size; note: potency is the fitted concentration of half-maximal effect
Method in brief: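 Seeded ERR cells were rested 6 h at 37 C/5% CO2 before compounds, positive and negative controls or DMSO were added. Incubation continued for 17.5 h, and viability was then quantified by CellTiter-Fluor fluorescence.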

[2] = target: Luciferin 4-monooxygenase (Photinus pyralis) (UniProt P08659); assay: qHTS assay to identify small molecule inhibitors of firefly luciferase (AID 1224835); note: nearly all actives have a fitted effect of over 25% in size; note: potency is the fitted concentration of half-maximal effect
Luciferin 4-monooxygenase (Photinus pyralis), sequence (P08659 whole entry, looked up): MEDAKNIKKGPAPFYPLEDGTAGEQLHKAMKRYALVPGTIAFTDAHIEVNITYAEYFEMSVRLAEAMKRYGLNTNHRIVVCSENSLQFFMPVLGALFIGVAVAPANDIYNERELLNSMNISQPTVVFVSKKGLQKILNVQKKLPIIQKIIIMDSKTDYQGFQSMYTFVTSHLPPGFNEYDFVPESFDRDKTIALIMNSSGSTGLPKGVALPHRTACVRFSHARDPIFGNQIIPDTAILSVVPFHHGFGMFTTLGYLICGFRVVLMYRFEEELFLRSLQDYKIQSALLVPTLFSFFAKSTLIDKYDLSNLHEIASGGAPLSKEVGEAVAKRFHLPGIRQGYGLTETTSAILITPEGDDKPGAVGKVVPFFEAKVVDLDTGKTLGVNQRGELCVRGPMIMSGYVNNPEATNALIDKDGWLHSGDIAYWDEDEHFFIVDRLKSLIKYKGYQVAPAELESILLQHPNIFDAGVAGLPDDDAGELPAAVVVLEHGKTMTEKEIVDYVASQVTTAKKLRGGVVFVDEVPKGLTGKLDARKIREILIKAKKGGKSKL
Method in brief: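 Inhibition of purified Photinus luciferase is measured by luminescence. Substrate levels (D-luciferin, ATP) sit at their KM values. Each compound is tested in a concentration series.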

[3] = qHTS assay to identify small molecule agonists of the constitutive androstane receptor (CAR) signaling pathway - cell viability counter screen (AID 1224836); note: nearly all actives have a fitted effect of over 45% in size; note: potency is the fitted concentration of half-maximal effect
Method in brief: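 Fluorescence from CellTiter-Fluor indicates live cells after 23 h exposure. The human hepatoma line expresses hCAR and a CYP2B6-2.2kb reporter. Incubation medium contains 0.75 uM PK11195 (final).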

[4] = qHTS assay to identify small molecule antagonists of the constitutive androstane receptor (CAR) signaling pathway - cell viability counter screen (AID 1224837); note: nearly all actives have a fitted effect of over 45% in size; note: potency is the fitted concentration of half-maximal effect
Method in brief: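 To flag cytotoxic false antagonists, HepG2 hCAR/CYP2B6-2.2kb cells were treated 23 hr with 15-concentration compound series and 50 nM CITCO at 37 C/5% CO2; CellTiter-Fluor fluorescence was the measured end point.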

[5] = target: Nuclear receptor subfamily 1 group I member 3 (Homo sapiens) (UniProt Q14994); assay: qHTS assay to identify small molecule agonists of the constitutive androstane receptor (CAR) signaling pathway (AID 1224839); note: nearly all actives have a fitted effect of over 15% in size; note: potency is the fitted concentration of half-maximal effect;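 for activation: HepG2 cells stably carrying human CAR and a CYP2B6 luciferase reporter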
Nuclear receptor subfamily 1 group I member 3 (Homo sapiens), sequence (Q14994 whole entry, looked up): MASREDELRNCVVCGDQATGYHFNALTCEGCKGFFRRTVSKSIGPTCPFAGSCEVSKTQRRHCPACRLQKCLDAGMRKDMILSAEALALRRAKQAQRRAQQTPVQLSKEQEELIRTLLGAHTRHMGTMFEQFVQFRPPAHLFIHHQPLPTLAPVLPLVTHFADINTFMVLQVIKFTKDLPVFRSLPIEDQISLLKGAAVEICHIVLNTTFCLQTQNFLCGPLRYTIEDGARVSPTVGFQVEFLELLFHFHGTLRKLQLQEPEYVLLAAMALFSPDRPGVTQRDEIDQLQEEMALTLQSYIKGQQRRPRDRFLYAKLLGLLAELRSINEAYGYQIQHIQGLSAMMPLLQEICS
Method in brief: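 Stable hCAR/CYP2B6-2.2kb HepG2 line in DMEM with 10% FBS; compounds (15 concentrations) and 0.75 uM PK11195 final, 24 h at 37 C/5% CO2, then ONE-Glo luminescence after 30 min.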

[6] = qHTS assay to identify small molecule antagonists of the estrogen related receptor signaling pathway with the pleiotropic PPARgamma coactivator (PGC) from Tox21 10K library - cell viability counter screen (AID 1224840; active = well fitted cell-killing curve with a large enough effect in the repeat runs, not every such curve was filed as active; note: nearly all actives have a fitted effect of over 40% in size; note: potency is the fitted concentration of half-maximal effect)
Method in brief: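 Seeded PGC/ERR cells (2,000/well, 6 h, 37 C/5% CO2) get compound by pin tool; 17.5 h incubation at 37 C; CellTiter-Fluor added, 30 min, fluorescence measured.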

[7] = qHTS assay to identify small molecule antagonists of the estrogen related receptor signaling pathway with the pleiotropic PPARgamma coactivator (PGC) from Tox21 10K library (AID 1224841; call rule not given here; note: actives are mostly falling curves and most rising ones were filed inactive; nearly all actives have a fitted effect of over 50% in size)
Method in brief: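 Test chemicals dissolved in DMSO were applied to pre-incubated (6 h) PGC/ERR cells at 2,000 cells/well for an 18 h, 37 C treatment; reporter luminescence was then read using One-Glo.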

[8] = qHTS assay to identify small molecule agonists of the estrogen related receptor signaling pathway with the pleiotropic PPARgamma coactivator (PGC) from Tox21 10K library (AID 1224842); note: nearly all actives have a fitted effect of over 15% in size
Method in brief: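 Luminescence from One-Glo (30 min, room temperature) measured after PGC/ERR cells had 18 h at 37 C with pinned compound (23 nL in DMSO). Cells had been seeded at 2,000 per well and pre-incubated 6 h.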

[9] = target: Thyrotropin receptor (Homo sapiens) (UniProt P16473); assay: qHTS assay to identify small molecule agonists of the thyroid stimulating hormone receptor (TSHR) signaling pathway (AID 1224843; calls by dose curve; note: nearly all actives have a fitted effect of over 45% in size)
Thyrotropin receptor (Homo sapiens), sequence (P16473 whole entry, looked up): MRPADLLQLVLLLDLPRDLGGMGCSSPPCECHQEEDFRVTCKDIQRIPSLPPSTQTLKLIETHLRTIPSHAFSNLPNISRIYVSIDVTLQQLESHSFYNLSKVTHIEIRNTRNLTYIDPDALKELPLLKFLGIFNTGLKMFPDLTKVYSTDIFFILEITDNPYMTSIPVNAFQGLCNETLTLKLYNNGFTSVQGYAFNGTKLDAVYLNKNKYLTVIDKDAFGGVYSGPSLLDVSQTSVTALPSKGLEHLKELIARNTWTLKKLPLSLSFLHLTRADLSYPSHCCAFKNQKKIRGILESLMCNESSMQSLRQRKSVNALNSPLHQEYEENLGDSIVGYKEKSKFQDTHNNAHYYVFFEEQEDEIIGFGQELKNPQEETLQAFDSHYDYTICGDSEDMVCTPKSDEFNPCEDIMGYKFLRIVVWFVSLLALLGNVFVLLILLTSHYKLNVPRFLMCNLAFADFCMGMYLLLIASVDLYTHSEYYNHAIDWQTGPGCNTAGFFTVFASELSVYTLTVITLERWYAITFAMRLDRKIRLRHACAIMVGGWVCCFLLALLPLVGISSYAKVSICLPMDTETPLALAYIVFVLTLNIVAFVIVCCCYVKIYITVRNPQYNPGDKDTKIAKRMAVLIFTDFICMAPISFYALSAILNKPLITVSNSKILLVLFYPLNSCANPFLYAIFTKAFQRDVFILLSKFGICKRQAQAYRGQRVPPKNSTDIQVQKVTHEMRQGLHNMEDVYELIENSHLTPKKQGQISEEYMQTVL
Method in brief: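 A cell-based cAMP HTRF format was run in TSHR-transfected HEK293 cells, 800 per well. Treatment: 30 min, room temperature. Detection: 1 h with labelled cAMP and anti-cAMP cryptate. Concentration-response over 15 points, three replicates.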

[10] = qHTS assay to identify small molecule agonists of the hypoxia (HIF-1) signaling pathway - cell viability counter screen (AID 1224844; calls by dose curve; note: nearly all actives have a fitted effect of over 50% in size)
Method in brief: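 HRE-bla ME-180; 0.5% dFBS; cpd 17 h, 37C, 5% CO2; CellTiter-Glo lum., 30 min RT, post-FRET read, same wells.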

[11] = qHTS assay to identify small molecule agonists of H2AX (AID 1224845; active = well fitted activation curve with a large enough effect in the signal ratio in the repeat runs, not every such curve was filed as active; the % refers to the signal ratio)
Method in brief: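 Phospho-H2AX Ser139 measured by HTRF (ex 320 nm; em 665 and 620 nm) after 24 hr antibody incubation. Compounds, 15 concentrations, 0.76% DMSO, were applied to CHO-K1 cells for 3hr at 37C before lysis.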

[12] = qHTS assay to identify small molecule agonists of the hypoxia (HIF-1) signaling pathway (AID 1224846; active = well fitted activation curve with a large enough effect in the signal ratio in the repeat runs, not every such curve was filed as active; the % refers to the signal ratio)
Method in brief: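 Reporter induction in HRE-bla ME-180 cells is taken as agonism: cells sit 5 hrs after plating, receive compounds or DMSO only, incubate 17 hrs at 37C under 5% CO2, and are loaded with CCF4-AM for beta-lactamase FRET measurement.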

[13] = qHTS assay to identify small molecule agonists of the estrogen related receptor (ERR) signaling pathway from Tox21 library (AID 1224849; calls by dose curve; note: nearly all actives have a fitted effect of over 15% in size); conditions: ERR reporter cell line, ONE-Glo luciferase, 18 h; at 92.4 µM (top of the series) unless noted
Method in brief: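 Tox21 compounds tested for ERR agonism in an NTP reporter cell line: 18 h treatment at 37 C, then ONE-Glo luminescence.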

[14] = qHTS RealTime-Glo MT Cell Viability Assay in HepG2 cells - 24 hour (AID 1224867); note: nearly all actives have a fitted effect of over 50% in size
Method in brief: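 Real-time, nonlytic viability: 600 HepG2 cells/well mixed with NanoLuc enzyme plus prosubstrate; 5 h settle, compound (DMSO) added by pintool; luminescence monitored over 40 h at 37 C.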

[15] = A CellTox Green Cytotoxicity Assay to monitor cytotoxicity in HEK293 cells - 0 hour (AID 1224869); note: nearly all actives have a fitted effect of over 50% in size
Method in brief: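 Tox21 screen in HEK293: membrane-impermeant cyanine dye fluoresces on binding dead-cell DNA; compound pinned 5 h post-seeding, plates held at 37 C, signal read repeatedly through 40 h.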

[16] = qHTS RealTime-Glo MT Cell Viability Assay in HepG2 cells - 40 hour (AID 1224870); note: nearly all actives have a fitted effect of over 50% in size
Method in brief: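 Real-time viability: cells seeded at 600 per well together with NanoLuc and cell-permeant prosubstrate, compounds added after 5 h incubation. Luminescence tracked at 0, 8, 16, 24, 32 and 40 h of exposure.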

[17] = qHTS assay to identify small molecule agonists of H2AX - cell viability counter screen (AID 1224847; calls by dose curve; note: nearly all actives have a fitted effect of over 30% in size; note: potency is the fitted concentration of half-maximal effect)
Method in brief: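 Viability of CHO-K1 (wild type) cells after 3 hr compound exposure was measured by CellTiter-Glo luminescence.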

[18] = qHTS RealTime-Glo MT Cell Viability Assay in HEK293 cells - 32 hour (AID 1224868)
Method in brief: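 Cells + reagent dispensed (600 cells/well, HEK293) → 5 h at 37 C/5% CO2 → 23 nL compound in DMSO pinned → 40 h at 37 C → luminescence read at 0, 8, 16, 24, 32, 40 h.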

[19] = target: Nuclear receptor subfamily 1 group I member 3 (Homo sapiens) (UniProt Q14994); assay: qHTS assay to identify small molecule antagonists of the constitutive androstane receptor (CAR) signaling pathway (AID 1224838);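 note: HepG2 cells stably expressing hCAR with CYP2B6 luciferase reporter stimulated by CITCO; nearly all actives have a fitted effect of over 40% in size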
Method in brief: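 Human hepatoma HepG2 cells expressing hCAR and a CYP2B6 promoter (2.2 kb) luciferase construct; compound titration (15 points) with 50 nM CITCO final, 24 h at 37 C/5% CO2; luminescence via ONE-Glo after 30 min at room temperature.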

[20] = qHTS assay to identify small molecule antagonists of the estrogen related receptor (ERR) signaling pathway from Tox21 library (AID 1224848); note: nearly all actives have a fitted effect of over 50% in size
Method in brief: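 ERR cell line, 2,000 cells/well. 6 h settle, then compound (DMSO) added; 18 h at 37 C; ONE-Glo luminescence after 30 min RT.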

Row | SMILES | Potency [1] | Potency [2] | Potency [3] | Potency [4] | Potency [5] | Potency [6] | Potency [7] | Potency [8] | Potency [9] | Potency [10] | Potency [11] | outcome [12] | activity change, positive = activation [13] | Potency [14] | Potency [15] | Potency [16] | Potency [17] | Potency [18] | Potency [19] | Potency [20]
1 | O=c1[nH]c2ccc(S(=O)CCN3CCC(Cc4ccc(F)cc4)CC3)cc2o1 (stereo unspecified) | inactive | inactive | inactive | inactive | inactive | inactive | inactive | inactive | inactive | inactive | inactive | inactive | -29.7% | inactive | inactive | inactive | – | – | – | –
2 | COc1ccccc1N=Nc1c(S(=O)(=O)O)cc2cc(S(=O)(=O)O)cc(NC(C)=O)c2c1O | 25.7 µM (active) | 29.8 µM (active) | 25.7 µM (active) | 25.7 µM (active) | inactive | 25.7 µM (active) | – | inactive | – | inactive | – | inactive | -27.5% | inactive | inactive | inactive | 42.3 µM (active) | inactive | – | –
3 | CCC(C)(C)C1CCC(O)CC1 (stereo unspecified) | inactive | 79.6 µM (active) | inactive | inactive | inactive | inactive | – | – | inactive | inactive | inactive | inactive | – | inactive | inactive | inactive | inactive | inactive | – | –
4 | O=C(O)c1ccccc1NCCc1ccccc1 | inactive | 27.5 µM (active) | inactive | inactive | 26.6 µM (active) | – | inactive | – | inactive | inactive | inactive | – | – | inactive | inactive | inactive | inactive | inactive | inactive | inactive
5 | CCCCC(CC)COC(=O)COc1ccc(Cl)cc1C (stereo unspecified) | inactive | inactive | inactive | inactive | inactive | inactive | – | – | inactive | inactive | inactive | inactive | – | inactive | inactive | inactive | inactive | inactive | – | –
6 | O=C(O)Cc1ccc(-c2ccccc2)cc1 | inactive | inactive | inactive | inactive | inactive | inactive | inactive | inactive | inactive | inactive | inactive | – | 1.1% [at 42.5 µM] | inactive | inactive | inactive | inactive | – | – | inactive
7 | O=C(C(=O)c1ccccc1)c1ccccc1 | inactive | inactive | inactive | inactive | – | inactive | inactive | inactive | – | inactive | – | inactive | 5.83% | inactive | inactive | inactive | inactive | inactive | inactive | inactive

Source: PubChem BioAssay (Tox21)
